Data as given in PubChem BioAssay (Tox21).
Results filed as inconclusive are left out. Active and inactive are the calls of the source. Unless noted, the call rests on the fitted dose curve.

How the values were obtained:
[1] = Nuclear factor erythroid 2-related factor 2/antioxidant responsive element (Nrf2/ARE) small molecule agonists: luciferase reporter gene qHTS assay in human keratinocytes (AID 1919969); further: nearly all actives have a fitted effect of over 35% in size; further: potency means the concentration at half of the fitted maximal effect
[2] = molecular target: Gonadotropin-releasing hormone receptor (Homo sapiens) (UniProt P30968); assay: Human gonadotropin-releasing hormone receptor (GnRHR) small molecule agonists, calcium flux assay in GnRHR-HEK293 cells (AID 1920063); further: nearly all actives have a fitted effect of over 35% in size
Procedure, shortened: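 We seeded human GnRHR-expressing HEK293 cells for 18 hours, loaded them with calcium dye for an hour at 37 C, added test compounds, and recorded fluorescence intensity kinetically for three minutes.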

[3] = molecular target: KiSS-1 receptor (Homo sapiens) (UniProt Q969F8); assay: Human kisspeptin (KISS1R) small molecule agonists, calcium flux assay in KISS1R-HEK293 cells (AID 1920064; active means well fitted activation curve with a large enough effect in the repeat runs)
Procedure, shortened: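 Kinetic calcium assay, 1 s sampling over 3 min at Ex/Em 480/540, in HEK293 cells engineered with human KISS1R; compounds delivered in DMSO after 1 h dye loading.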

[4] = G protein-coupled receptor (GPCR) small molecule agonists, calcium flux assay: HEK293 wild type cell line counter screen (AID 1920065)
Procedure, shortened: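 Calcium-sensitive dye, loaded 1 h at 37 C into cells cultured 18 h, reports compound-evoked calcium release as fluorescence (Ex/Em 480/540), measured over 3 min. Agonist mode; 15-point titrations, triplicate.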

[5] = p53 small molecule agonists, cell-based qHTS assay with human liver microsomes (AID 1963577)
Procedure, shortened: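 p53RE-bla reporter cells were pre-incubated 5 h at 37 C, then treated with compounds plus human liver microsomes (0.5 mg/mL final) and NADPH (0.5 mg/mL final) for 16 h at 37 C. Beta-lactamase activity was read by LiveBLAzer fluorescence after 2 h at room temperature.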

[6] = p53 small molecule agonists, cell-based qHTS assay with human liver microsomes: qHTS cell viability counter screen (AID 1963579); further: nearly all actives have a fitted effect of over 45% in size
Procedure, shortened: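 p53RE-bla cells (4,000/well) were pre-incubated 5 h at 37 C, then given compounds in DMSO plus human liver microsomes (0.5 mg/mL final) and NADPH (0.5 mg/mL final) for 16 h at 37 C. Viability was read by CellTiter-Glo luminescence.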

[7] = p53 small molecule agonists, cell-based qHTS assay with rat liver microsomes: qHTS cell viability counter screen (AID 1963580); further: nearly all actives have a fitted effect of over 45% in size
Procedure, shortened: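 Intracellular ATP, by CellTiter-Glo luminescence, defines viability. HCT-116 p53RE-bla cells, 4,000 per well, were compound-treated in the presence of rat liver microsomes and NADPH for 16 h at 37 C.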

[8] = p53 small molecule agonists, cell-based qHTS assay: qHTS cell viability counter screen (AID 1963581); further: nearly all actives have a fitted effect of over 45% in size; further: potency means the concentration at half of the fitted maximal effect
Procedure, shortened: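 Following 5 h attachment, HCT-116 p53RE-bla cells took up compound for 16 h at 37 C; the reporter was read with B/G FRET substrate (2 h RT), and viability then via CellTiter-Glo ATP luminescence.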

[9] = p53 small molecule agonists, cell-based qHTS assay (AID 1963582; active means well fitted activation curve with a large enough effect in the signal ratio in the repeat runs, not every such curve was filed as active; the % refers to the signal ratio)
Procedure, shortened: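 In this cell-based concentration-response screen, a p53 response element drives beta-lactamase; cells received DMSO-borne compounds after 5 h culture and were incubated a further 16 h before FRET substrate development.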

[10] = molecular target: 5-hydroxytryptamine receptor 2A (Homo sapiens) (UniProt P28223); assay: 5-hydroxytryptamine receptor 2A (HTR2A) small molecule antagonists, cell-based qHTS assay (AID 1963586); further: nearly all actives have a fitted effect of over 45% in size
Procedure, shortened: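 Antagonist-mode intracellular calcium assay: DOI (4 nM) added after 5 min compound pre-incubation at room temperature to dye-loaded HTR2A-CHO cells. Fluorescence followed for 3 min, sampled every second.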

[11] = molecular target: 5-hydroxytryptamine receptor 2A (Homo sapiens) (UniProt P28223); assay: 5-hydroxytryptamine receptor 2A (HTR2A) small molecule agonists, cell-based qHTS assay (AID 1963587); further: nearly all actives have a fitted effect of over 30% in size; further: potency means the concentration at half of the fitted maximal effect
Procedure, shortened: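 Kinetic calcium-flux fluorescence (2 min, 1 sec intervals) after compound addition in agonist mode. HTR2A-CHO cells were cultured 18 h, then dye-loaded 1 h at 37 C.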

[12] = molecular target: Muscarinic acetylcholine receptor M1 (Homo sapiens) (UniProt P11229); assay: Cholinergic receptor muscarinic 1 (CHRM1) small molecule antagonists, cell-based qHTS assay (AID 1963588); further: nearly all actives have a fitted effect of over 40% in size; further: potency means the concentration at half of the fitted maximal effect
Procedure, shortened: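 CHRM1-CHO calcium-flux assay, antagonist mode. Cells were seeded 18 h, dye-loaded 1 h at 37 C and given compound for 5 min at RT, then acetylcholine was added at 50nM. FDSS fluorescence was read 3 min; 15 concentrations, three runs.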

[13] = molecular target: Muscarinic acetylcholine receptor M1 (Homo sapiens) (UniProt P11229); assay: Cholinergic receptor muscarinic 1 (CHRM1) small molecule agonists, cell-based qHTS assay (AID 1963589); further: nearly all actives have a fitted effect of over 35% in size
Procedure, shortened: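 Measures agonist-induced intracellular calcium rise. Stable human CHRM1 CHO line, 1 h dye load at 37 C, compounds from DMSO, kinetic fluorescence read.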

[14] = cAMP Responsive Elements (CRE) small molecule agonists, cell-based qHTS assay (AID 1963590)
Procedure, shortened: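 A CRE-responsive beta-lactamase reporter in HEK 293T cells was used. Treatment ran 3 h at 37 C; detection used LiveBLAzer B/G FRET substrate for 2 h at room temperature.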

[15] = cAMP Responsive Elements (CRE) small molecule antagonists, cell-based qHTS assay (AID 1963591; active means well fitted inhibition curve with a large enough effect in the signal ratio in the repeat runs, not every such curve was filed as active; the % refers to the signal ratio)
Procedure, shortened: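 HEK293T cells carrying a CRE-driven beta-lactamase reporter receive compound and NKH477 (0.25 uM final) for 3 h. Fluorescence from LiveBLAzer B/G FRET substrate is read after 2 h at room temperature.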

[16] = molecular target: Beta-2 adrenergic receptor (Homo sapiens) (UniProt P07550); assay: Adrenergic beta2 receptor (ADRB2) small molecule antagonists, cell-based qHTS assay (AID 1963592); further: series mostly up to about 92 µM; nearly all actives have a fitted effect of over 50% in size
Procedure, shortened: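 Cells (CHO, stable ADRB2 overexpression) incubated 18-20hr at 37C; compounds added from DMSO; agonist mix (1nM isoproterenol, 100uM IBMX, 25uM Ro-20-1724) added; 0.5hr RT; d2-cAMP and anti-cAMP-cryptate added; 1hr RT; 665/615 nm read.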

[17] = molecular target: Beta-2 adrenergic receptor (Homo sapiens) (UniProt P07550); assay: Adrenergic beta2 receptor (ADRB2) small molecule agonists, cell-based qHTS assay (AID 1963593);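 further: CHO cells stably overexpressing human ADRB2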
Procedure, shortened: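 CHO cells stably over-expressing ADRB2 were plated overnight at 37C, then dosed with compounds plus a stimulation mix containing 100uM IBMX and 25uM Ro-20-1724 for 0.5hr at room temperature. cAMP was measured by HTRF competition, 1hr.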

[18] = molecular target: D(2) dopamine receptor (Homo sapiens) (UniProt P14416); assay: Dopamine D2 receptor (DRD2) small molecule agonists, cell-based qHTS assay (AID 1963594); further: nearly all actives have a fitted effect of over 35% in size
Procedure, shortened: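 cAMP accumulation in DRD2-HEK293 cells measured by HTRF after 1 h detection; compounds added 10 min before NKH477 (200nM […]) forskolin-analogue stimulation, 30 min at room temperature, with Ro20-1724 present at 0.1 mM final.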

[19] = molecular target: D(2) dopamine receptor (Homo sapiens) (UniProt P14416); assay: Dopamine D2 receptor (DRD2) small molecule antagonists, cell-based qHTS assay (AID 1963595; active means well fitted inhibition curve with a large enough effect in the signal ratio in the repeat runs, with a control signal flat; the % refers to the signal ratio)
Procedure, shortened: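 HTRF cAMP read-out at 665 and 620 nm emission (340 nm excitation). Antagonist mode: compounds were tested against 12 nM quinpirole in DRD2-HEK293 cells, with 200 nM NKH477 raising cAMP and 0.1 mM Ro20-1724 blocking its breakdown.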

[20] = p53 small molecule agonists, cell-based qHTS assay with rat liver microsomes (AID 1963578); further: potency means the concentration at half of the fitted maximal effect
Procedure, shortened: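 p53RE-bla cells were exposed to compounds together with rat liver microsomes (0.5 mg/mL final) and NADPH (0.5 mg/mL final) for 16 h at 37 C, then read by LiveBLAzer beta-lactamase fluorescence after 2 h at room temperature.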
On the % scale 0 is the no-effect control and ±100 the full control effect.

Beta-2 adrenergic receptor (Homo sapiens), sequence (P07550 whole entry, looked up): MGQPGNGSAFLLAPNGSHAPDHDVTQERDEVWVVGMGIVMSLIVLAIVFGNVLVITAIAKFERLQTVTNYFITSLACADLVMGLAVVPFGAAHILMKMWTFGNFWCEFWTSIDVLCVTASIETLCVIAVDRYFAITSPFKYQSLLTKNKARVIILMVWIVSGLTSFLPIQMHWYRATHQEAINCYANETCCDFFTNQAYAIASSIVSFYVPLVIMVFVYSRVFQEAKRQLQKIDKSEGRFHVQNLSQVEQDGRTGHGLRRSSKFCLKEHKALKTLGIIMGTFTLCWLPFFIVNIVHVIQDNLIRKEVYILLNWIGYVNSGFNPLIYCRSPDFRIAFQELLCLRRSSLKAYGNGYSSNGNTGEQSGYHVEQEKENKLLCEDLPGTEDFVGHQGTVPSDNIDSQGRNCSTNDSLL
D(2) dopamine receptor (Homo sapiens), sequence (P14416 whole entry, looked up): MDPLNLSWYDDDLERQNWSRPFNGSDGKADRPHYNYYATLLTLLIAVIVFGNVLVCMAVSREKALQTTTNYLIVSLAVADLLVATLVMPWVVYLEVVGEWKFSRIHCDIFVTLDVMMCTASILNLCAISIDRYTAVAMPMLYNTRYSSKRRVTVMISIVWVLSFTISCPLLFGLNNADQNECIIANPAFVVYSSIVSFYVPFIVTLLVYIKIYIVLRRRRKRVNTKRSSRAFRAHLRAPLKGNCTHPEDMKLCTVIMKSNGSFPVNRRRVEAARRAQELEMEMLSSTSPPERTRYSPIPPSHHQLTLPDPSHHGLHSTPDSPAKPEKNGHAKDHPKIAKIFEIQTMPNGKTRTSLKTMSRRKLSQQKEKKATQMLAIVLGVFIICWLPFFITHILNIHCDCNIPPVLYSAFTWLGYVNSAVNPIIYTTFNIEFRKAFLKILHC
Gonadotropin-releasing hormone receptor (Homo sapiens), sequence (P30968 whole entry, looked up): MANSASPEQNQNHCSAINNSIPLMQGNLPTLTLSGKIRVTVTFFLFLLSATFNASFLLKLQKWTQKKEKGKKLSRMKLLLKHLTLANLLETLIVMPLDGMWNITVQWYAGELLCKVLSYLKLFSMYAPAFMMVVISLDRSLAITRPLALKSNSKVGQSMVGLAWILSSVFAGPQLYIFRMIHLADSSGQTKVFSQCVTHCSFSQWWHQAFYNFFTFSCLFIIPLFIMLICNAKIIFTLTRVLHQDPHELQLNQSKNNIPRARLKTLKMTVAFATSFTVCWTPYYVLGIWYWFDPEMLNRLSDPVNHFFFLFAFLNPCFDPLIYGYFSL
5-hydroxytryptamine receptor 2A (Homo sapiens), sequence (P28223 whole entry, looked up): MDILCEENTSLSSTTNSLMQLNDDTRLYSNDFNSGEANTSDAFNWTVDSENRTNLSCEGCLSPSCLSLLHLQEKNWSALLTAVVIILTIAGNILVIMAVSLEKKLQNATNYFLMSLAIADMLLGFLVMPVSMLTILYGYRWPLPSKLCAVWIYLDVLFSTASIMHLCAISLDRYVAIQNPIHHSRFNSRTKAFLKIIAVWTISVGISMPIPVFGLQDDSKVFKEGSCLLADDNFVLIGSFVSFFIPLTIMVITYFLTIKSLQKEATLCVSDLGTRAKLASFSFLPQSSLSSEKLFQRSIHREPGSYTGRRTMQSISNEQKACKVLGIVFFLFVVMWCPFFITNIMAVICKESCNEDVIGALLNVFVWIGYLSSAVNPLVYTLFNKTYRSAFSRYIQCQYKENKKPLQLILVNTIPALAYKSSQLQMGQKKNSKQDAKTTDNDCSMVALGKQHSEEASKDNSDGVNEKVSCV
Muscarinic acetylcholine receptor M1 (Homo sapiens), sequence (P11229 whole entry, looked up): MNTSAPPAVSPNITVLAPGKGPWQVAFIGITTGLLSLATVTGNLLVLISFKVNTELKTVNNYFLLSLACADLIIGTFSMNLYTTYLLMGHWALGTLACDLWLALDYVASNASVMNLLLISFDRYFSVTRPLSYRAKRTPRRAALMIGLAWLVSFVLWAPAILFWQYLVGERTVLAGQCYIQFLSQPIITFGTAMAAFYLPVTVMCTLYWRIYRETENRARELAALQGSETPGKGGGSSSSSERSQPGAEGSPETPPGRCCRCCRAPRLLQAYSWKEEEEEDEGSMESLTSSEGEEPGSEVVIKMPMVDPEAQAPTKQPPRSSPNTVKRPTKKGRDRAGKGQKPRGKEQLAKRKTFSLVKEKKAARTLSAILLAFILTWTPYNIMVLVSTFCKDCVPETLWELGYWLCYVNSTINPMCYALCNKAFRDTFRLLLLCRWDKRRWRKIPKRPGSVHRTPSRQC
KiSS-1 receptor (Homo sapiens), sequence (Q969F8 whole entry, looked up): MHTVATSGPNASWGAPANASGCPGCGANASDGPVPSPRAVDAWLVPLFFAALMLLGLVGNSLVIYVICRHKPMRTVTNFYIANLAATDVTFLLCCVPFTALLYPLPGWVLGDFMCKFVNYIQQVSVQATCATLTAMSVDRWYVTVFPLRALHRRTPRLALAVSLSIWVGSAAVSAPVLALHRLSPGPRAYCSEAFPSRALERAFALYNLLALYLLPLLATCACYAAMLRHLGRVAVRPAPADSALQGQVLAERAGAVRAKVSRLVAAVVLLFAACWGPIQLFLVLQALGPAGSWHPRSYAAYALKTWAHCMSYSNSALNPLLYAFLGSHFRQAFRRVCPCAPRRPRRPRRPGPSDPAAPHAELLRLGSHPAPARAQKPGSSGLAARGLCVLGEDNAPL

CCCCNC1CC(C)(C)NC(C)(C)C1
inactive: Potency [1] | Potency [2] | Potency [3] | Potency [4] | Potency [5] | Potency [6] | Potency [7] | Potency [8] | Potency [9] | Potency [10] | Potency [11] | Potency [12] | Potency [13] | Potency [14] | Potency [15] | Potency [16] | Potency [17] | Potency [18] | Potency [19]

CCCCCc1ccc(O)cc1
active: Potency [1] 34.4 µM
inactive: Potency [2] | Potency [3] | Potency [4] | Potency [5] | Potency [20] | Potency [6] | Potency [8] | Potency [9] | Potency [10] | Potency [14] | Potency [15] | Potency [16] | Potency [17] | Potency [18] | Potency [19]

CCCCCCCCCCCC(=O)[O][Sn]([CH2]CCC)([CH2]CCC)[O]C(=O)CCCCCCCCCCC
inactive: Potency [2] | Potency [3] | Potency [4] | Potency [5] | Potency [20] | Potency [7] | Potency [8] | Potency [9] | Potency [11] | Potency [12] | Potency [13] | Potency [14] | Potency [15] | Potency [16] | Potency [17] | Potency [18] | Potency [19]
active: Potency [1] 33.5 µM

CCc1c(C(=O)NN2CCCCC2)nn(-c2ccc(Cl)cc2Cl)c1-c1ccc(Br)cc1
active: Potency [8] 36.3 µM
inactive: Potency [1] | Potency [2] | Potency [3] | Potency [4] | Potency [5] | Potency [20] | Potency [10] | Potency [11] | Potency [13] | Potency [15] | Potency [16] | Potency [19]

CC(Cc1ccc(O)c(O)c1)C(C)Cc1ccc(O)c(O)c1 (stereo not given)
active: Potency [1] 68.6 µM
inactive: Potency [2] | Potency [3] | Potency [4] | Potency [5] | Potency [20] | Potency [6] | Potency [8] | Potency [13] | Potency [18] | Potency [19]

CN(C)C(=O)NC1(c2ccccc2)CCN(CCC[C@]2(c3ccc(Cl)c(Cl)c3)CCCN(C(=O)c3ccccc3)C2)CC1
inactive: activity, positive = activation [1] 6.8% [at 19 µM] | activity change [2] -0.446% [at 11.8 µM, stronger effect = higher value] | activation [3] 0.0463% [at 15.8 µM] | activation [4] 0.0814% [at 11.8 µM] | activation [5] 8.31% [at 13.5 µM] | activation [20] 0.0763% [at 13.6 µM] | activity change, negative = cytotoxicity [7] -4.37% [at 13.5 µM] | activation [9] -4.21% [at 13.5 µM] | activity, negative = inhibition [10] 9.02% [at 12.7 µM] | activation [11] 1.46% [at 15.9 µM] | activity, negative = inhibition [12] -18.4% [at 12.6 µM] | activation [13] 0.44% [at 15.8 µM] | activation [17] 0.625% [at 19 µM] | activation [18] -11.2% [at 19 µM] | activity change, negative = inhibition [19] 3.81% [at 18.9 µM]

CCCCC/C(=C\c1ccccc1)CO
inactive: Potency [1] | Potency [2] | Potency [3] | Potency [4] | Potency [5] | Potency [6] | Potency [7] | Potency [8] | Potency [9] | Potency [10] | Potency [12] | Potency [13] | Potency [15] | Potency [16] | Potency [18] | Potency [19]
active: Potency [11] 54.3 µM

CO[C@@]12[C@H](COC(N)=O)C3=C(C(=O)C(C)=C(N)C3=O)N1C[C@@H]1N[C@@H]12
active: Potency [1] 11.9 µM | Potency [20] 4.46 µM
inactive: Potency [2] | Potency [3] | Potency [4] | Potency [5] | Potency [6] | Potency [8] | Potency [15]

CCCOc1ccc2nc(NC(=O)OC)[nH]c2c1
inactive: Potency [2] | Potency [3] | Potency [4] | Potency [5] | Potency [20] | Potency [7] | Potency [10] | Potency [11] | Potency [12] | Potency [13] | Potency [15] | Potency [16] | Potency [18] | Potency [19]
active: Potency [1] 7.5 µM

c1cc(OCC2CO2)cc(OCC2CO2)c1 (stereo not given)
inactive: Potency [2] | Potency [3] | Potency [4] | Potency [5] | Potency [20] | Potency [7] | Potency [10] | Potency [11] | Potency [12] | Potency [13] | Potency [16] | Potency [18]
active: Potency [1] 24.1 µM

CCCCN(CCCC)C(=S)SSC(=S)N(CCCC)CCCC
active: Potency [1] 1.52 µM
inactive: Potency [2] | Potency [3] | Potency [4] | Potency [5] | Potency [20] | Potency [6] | Potency [8] | Potency [9] | Potency [10] | Potency [12] | Potency [13] | Potency [14] | Potency [15] | Potency [16] | Potency [18] | Potency [19]

C#C[C@]1(O)CC[C@H]2[C@@H]3CCc4cc(OC5CCCC5)ccc4[C@H]3CC[C@@]21C
inactive: Potency [1] | Potency [2] | Potency [3] | Potency [4] | Potency [5] | Potency [20] | Potency [7] | Potency [8] | Potency [9] | Potency [10] | Potency [11] | Potency [12] | Potency [13] | Potency [15] | Potency [16] | Potency [17] | Potency [18]

Cc1cc(O)ccc1O
inactive: Potency [2] | Potency [3] | Potency [4] | Potency [5] | Potency [20] | Potency [7] | Potency [8] | Potency [10] | Potency [11] | Potency [13] | Potency [16]
active: Potency [1] 24.6 µM

COC(=O)C1=C(C)NC(C)=C(C(=O)O[C@@H]2CCCN(Cc3ccccc3)C2)[C@@H]1c1cccc([N+](=O)[O-])c1
inactive: Potency [1] | Potency [2] | Potency [3] | Potency [4] | Potency [20] | Potency [6] | Potency [7] | Potency [8] | Potency [11] | Potency [12] | Potency [13] | Potency [14] | Potency [15] | Potency [16] | Potency [18] | Potency [19]

CC(C)c1cccc(C(C)C)c1N1C(=O)c2ccc(O)cc2C1=O
active: Potency [11] 43.6 µM | Potency [12] 37.5 µM
inactive: Potency [1] | Potency [2] | Potency [3] | Potency [4] | Potency [5] | Potency [10] | Potency [16] | Potency [17] | Potency [18] | Potency [19]
